Nrf2 block – Nrf2 qHTS screen for inhibitors; 2.1% of 360,000 active; A549 ARE-Fluc reporter, luciferase luminescence, 18-24 h; Potency, µM (top dose mostly 46 µM), hits mostly inhibitors; also: nearly all actives have a fitted effect of over 60% in size
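Nrf2 function is reported as luminescence of an ARE-controlled luciferase in A549 cells. Compounds were tested at several concentrations, and a CellTiter-Fluor read on the same wells flagged cytotoxicity.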
A549 tox – Nrf2 qHTS screen for inhibitors: counterscreen for cytotoxicity; A549 ARE-Fluc cells, CellTiter-Fluor viability, 18-24 h; Potency, µM (top dose mostly 46 µM), usual class: inhibitors; 0.16% of 390,000 active; AID 504648, 2011
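Cytotoxicity counterscreen: CellTiter-Fluor fluorescence was measured in A549 ARE_Fluc cells after 18-24 h of compound exposure in a concentration series. The subsequent BugLite luminescent read reports ARE-luciferase activity.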
Nrf2 ARE act – qHTS of Nrf2 Activators. AREc32 ARE-luciferase reporter (MCF7-derived line), luminescence, 24 h. Potency, µM (doses to about 46.1 µM), most hits filed as activators. 0.31% of 410,000 active; also: nearly all actives have a fitted effect of over 65% in size
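For detection, Steady-Glo was added and plates sat 30 min at RT; before that, AREc32_Fluc cells grown overnight in OPTI-MEM/5% FBS had been treated with 23 nL compound for 24 hr at 37 deg C.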
TrxR1 substrate – qHTS Assay for Substrates of Mammalian Selenoprotein Thioredoxin Reductase 1 (TrxR1): qHTS; purified TrxR1 substrate turnover, NADPH consumption readout; 0.01% of 390,000 active; Potency, µM (doses to about 114 µM); also: nearly all actives have a fitted effect of over 50% in size
Target sequence (O89049 whole entry, looked up): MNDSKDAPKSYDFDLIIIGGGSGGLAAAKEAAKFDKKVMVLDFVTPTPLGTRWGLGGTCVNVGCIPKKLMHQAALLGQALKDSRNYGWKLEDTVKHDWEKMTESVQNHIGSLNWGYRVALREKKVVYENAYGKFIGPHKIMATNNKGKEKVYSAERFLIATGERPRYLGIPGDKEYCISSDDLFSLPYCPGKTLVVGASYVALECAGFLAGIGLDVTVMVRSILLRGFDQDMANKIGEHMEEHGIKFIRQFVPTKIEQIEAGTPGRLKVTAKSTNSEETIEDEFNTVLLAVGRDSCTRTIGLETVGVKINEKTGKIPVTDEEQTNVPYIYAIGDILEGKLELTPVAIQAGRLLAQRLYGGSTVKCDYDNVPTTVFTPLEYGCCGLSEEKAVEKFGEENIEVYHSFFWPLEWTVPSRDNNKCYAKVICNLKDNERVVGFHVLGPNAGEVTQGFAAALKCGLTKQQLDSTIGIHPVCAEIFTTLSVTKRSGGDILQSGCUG
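Rat TrxR1, dispensed at 90 nM, was prereduced with 400 uM NADPH (final) for 5 min at ~22 deg C, then incubated with compound 15 min before 400 uM selenite. A first-read NADPH fluorescence drop versus no-compound background flagged substrates.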
GALK inh – qHTS Assay for Inhibitors of Human Galactokinase (GALK) | Potency, µM (highest dose often 57.5 µM), most hits filed as inhibitors | Purified GALK, Kinase-Glo residual ATP luminescence | 0.007% of 270,000 active | P51570
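Compounds were pin-transferred into ATP buffer (35 uM final), then GALK plus galactose (5 nM, 100 uM final) was added. After 1 h at room temperature, Kinase-Glo Plus was added and luminescence read after 10 min.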
TrxR1 inh – qHTS Assay for Inhibitors of Mammalian Selenoprotein Thioredoxin Reductase 1 (TrxR1): qHTS; Thioredoxin reductase 1, cytoplasmic (Rattus norvegicus), O89049; recombinant rTrxR1, NADPH fluorescence consumption, selenite substrate; Potency, µM (series often up to 114 µM), most hits filed as inhibitors; 1% of 390,000 active; AID 588453, 2011; also: nearly all actives have a fitted effect of over 65% in size
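Rat TrxR1 (90 nM in the dispensed reagent) was pre-reduced with 400 uM NADPH for 5 min at room temperature, then incubated with compound for 15 min. After 400 uM selenite was added, NADPH fluorescence (Ex 340/Em 450 nm) was followed for 8 min.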
Of the large screens only hits and unclear results are named; the others gave an inactive call. Hits are enriched below; roughly 3% of the tested compounds scored in any of these assays. Calls follow the shape of the dose curve; as a rule, active = well fitted curve in the direction sought with a large enough effect; inconclusive = small, poorly fitted or top-dose-only effect, or another doubt; inactive = no such curve, though single readings can be large; an effect the other way counts as inactive or inconclusive.

c1ccc(-c2nn(-c3ccccc3)[n+](-c3ccccc3)n2)cc1	Nrf2 block 21µM (no result: GALK inh)
COC(=O)COc1ccc(/C=C2\C(=O)NC(=S)N(c3ccc(C)cc3)C2=O)cc1OC	TrxR1 inh 4µM
CCOC(=O)c1cc(C)sc1/N=C/C1C(=O)NC(=S)NC1=O	TrxR1 inh 0.71µM
CCOc1ccc(N2C(=O)NC(=O)/C(=C\c3ccccc3[N+](=O)[O-])C2=O)cc1	TrxR1 inh 8.9µM
COc1ccc(C(=O)Nc2sc3c(c2C(=O)O)CC(C)(C)OC3)cc1	Nrf2 block 8.2µM
CC(=O)c1cccc(NC(=O)c2noc3c2CSc2ccccc2-3)c1	TrxR1 inh inconclusive (no result: GALK inh)
CCC1(O)C(=O)OCc2c1cc1n(c2=O)Cc2cc3c(N)cccc3nc2-1 (stereo unspecified)	Nrf2 block 0.82µM, A549 tox inconclusive (no result: GALK inh)
CNc1cc(N2CCN(C)CC2)ccc1[N+](=O)[O-]	none
COc1ccc(N2C(=O)/C(=C/c3ccc(OC)c(OC)c3)C(=O)NC2=S)cc1	TrxR1 inh 13µM
CCOC(=O)c1ccccc1C(=O)OCC	none (no result: GALK inh)
CN(C)c1ccc(N=Nc2ccccc2)cc1	none (no result: Nrf2 block, A549 tox, Nrf2 ARE act, GALK inh)
CN1C(=O)NC(=O)/C(=C\c2ccc([N+](=O)[O-])o2)C1=O	TrxR1 inh 16µM
COC(=O)C1=C(c2ccc(OCc3ccccc3)cc2)C[C@@H]2CC[C@H]1N2C(=O)NCCCc1ccccc1	Nrf2 block 15µM (no result: GALK inh)
COc1ccccc1CNC(=O)CCC1N=C2c3ccccc3N=C(SCc3cccc(Cl)c3)N2C1=O (stereo unspecified)	none (no result: GALK inh)
C[C@H]1O[C@@H](O[C@H]2[C@@H](O)C[C@H](O[C@H]3[C@@H](O)C[C@H](O[C@H]4CC[C@@]5(C)[C@H](CC[C@@H]6[C@@H]5CC[C@]5(C)[C@@H](C7=CC(=O)OC7)CC[C@]65O)C4)O[C@@H]3C)O[C@@H]2C)C[C@H](O)[C@@H]1O	Nrf2 block 0.016µM, A549 tox inconclusive (no result: GALK inh)
CC1OC(OC2C(O)CC(OC3C(O)CC(OC4CCC5(C)C(CCC6C5CCC5(C)C(C7=CC(=O)OC7)C(O)CC65O)C4)OC3C)OC2C)CC(O)C1O (stereo unspecified)	Nrf2 block 0.092µM, A549 tox inconclusive (no result: GALK inh)
CC(=O)C1C(N2CC2)CC2C3CCC4=CC(=O)CCC4(C)C3CCC21C (stereo unspecified)	A549 tox 16µM (no result: GALK inh)
O=C(Nc1ccc2oc(-c3cccnc3)nc2c1)c1ccc(-c2cccc(Cl)c2)o1	Nrf2 block inconclusive (no result: GALK inh)
O=[N+]([O-])c1ccc(N2CCCC2)cc1N/N=C1\CN2CCC1CC2	A549 tox 9.2µM (no result: GALK inh)
O=[N+]([O-])c1ccc(CN2CCN(c3ccc(Cl)cc3)CC2)o1	TrxR1 inh inconclusive
COc1ccc(N2C(=O)NC(=O)/C(=C\c3ccccc3[N+](=O)[O-])C2=O)cc1	TrxR1 inh 10µM
N#CC1(c2ccccc2)CCN(C2CC(=O)N(c3ccc(F)cc3)C2=O)CC1 (stereo unspecified)	none
C[C@@H](C1CC[C@@]2(O)C3=CC(=O)[C@@H]4C[C@@H](O)[C@@H](O)C[C@]4(C)[C@H]3CC[C@]12C)[C@H](O)CCC(C)(C)O (stereo partly specified)	none (no result: Nrf2 ARE act, GALK inh)
CCCn1cc(S(=O)(=O)c2ccc(OC)cc2)c(=O)c2cc(F)c(N3CCCCCC3)cc21	Nrf2 block inconclusive (no result: GALK inh)
C[C@@H]1O[C@@H](O[C@H]2C[C@@H](O)[C@]3(CO)[C@H]4[C@H](O)C[C@]5(C)[C@@H](C6=CC(=O)OC6)CC[C@]5(O)[C@@H]4CC[C@]3(O)C2)[C@H](O)[C@H](O)[C@H]1O	Nrf2 block 0.0058µM, A549 tox inconclusive
O=c1[nH]c(=S)n(-c2ccccc2F)c(O)c1C=NCc1ccco1	none
CCCn1c(=O)n(C)c(=O)c2c(SCC(=O)NC34CC5CC(CC(C5)C3)C4)nc(CC(C)C)nc21	none
N#Cc1c(/N=C/C2C(=O)NC(=S)NC2=O)sc2c1CCCC2	TrxR1 inh 22µM
Cc1noc(C)c1C(=O)N1CCC2(CC1)Oc1ccc(F)cc1C(=O)C21CC(c2ccc(Cl)cc2)=NO1 (stereo unspecified)	TrxR1 inh inconclusive
C=C1CCN(C(Cc2ccccc2)C(=O)Nc2ccc(OC)cc2)S(=O)(=O)c2ccccc21 (stereo unspecified)	none (no result: Nrf2 ARE act, GALK inh)
NC(=O)c1cccn(Cc2ccc(C(F)(F)F)cc2)c1=O	Nrf2 block 16µM
C=CC[C@@H](CC(=O)N(CCO)Cc1ccccc1)C(=O)NC[C@H](OC(=O)[C@@H](CC=C)CC(=O)OC(C)(C)C)c1ccccc1	Nrf2 block inconclusive (no result: GALK inh)
CC(C)n1c(=O)c(C=Nc2cccc([N+](=O)[O-])c2)c(O)n(CCc2ccccc2)c1=O	Nrf2 ARE act 11µM, TrxR1 inh inconclusive
CCOC(=O)COc1ccc(/C=C2\C(=O)NC(=S)N(c3ccc(OC)cc3)C2=O)cc1OC	TrxR1 inh 3.2µM
Cc1cc(C)c(-n2c(O)c(/C=N/NC(=O)c3ccncc3)c(=O)[nH]c2=O)c(C)c1	none
CC1=CC(=C2C(=O)NC(=S)NC2=O)C=C(C(F)(F)F)N1Cc1ccccc1	Nrf2 block inconclusive, A549 tox 15µM
N#CC1(c2ccccc2)CCN(C2CC(=O)N(c3ccc4c(c3)OCO4)C2=O)CC1 (stereo unspecified)	TrxR1 inh 71µM
O=c1[nH]c(=O)n(CCC2=CCCCC2)c(O)c1/C=N/Nc1ccccc1	Nrf2 block 23µM
CCOc1ccc(CCNC(=O)c2ccc(-n3c(C)cc4c3CCCC4)cc2)cc1OCC	Nrf2 ARE act inconclusive (no result: GALK inh)
COc1ccc(CCNc2nc3ccc(Cl)cc3n3cnnc23)cc1OC	Nrf2 block inconclusive (no result: GALK inh)
CCC(C)OC(=O)c1c(N)n(Cc2cccs2)c2nc3ccccc3nc12 (stereo unspecified)	Nrf2 block inconclusive, A549 tox inconclusive
CN(C)c1ccc(N=O)cc1	TrxR1 substrate inconclusive, TrxR1 inh 5µM (no result: Nrf2 block, A549 tox, Nrf2 ARE act, GALK inh)
Cn1c(O)c(C(=Nc2ccccc2)SCc2ccc(Cl)cc2)c(=O)n(C)c1=O	Nrf2 block 23µM, A549 tox inconclusive, TrxR1 inh inconclusive

Bioassay records as filed in PubChem.
